# Experimental data as given in PubChem BioAssay (NCATS).
# What was measured:
# [1] = qHTS profiling of the MIPE4 collection as inhibitors of Plasmodium falciparum (DD2) proliferation (AID 743345); conditions: P. falciparum Dd2 in erythrocytes, SYBR Green DNA, 72 h; at 28.5 µM (top of the series) unless noted
# How it was run: (§1)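 Erythrocytes infected with P. falciparum (0.3% parasitemia, 2.5% hematocrit) incubated with compounds 72 h at 37 C, 5% CO2. Lysis with saponin/Triton buffer containing SYBR Green I, overnight at room temperature in the dark; DNA fluorescence (485/535 nm) normalised to 0.29 uM artemisinin and DMSO.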
# [2] = qHTS profiling of the MIPE4 collection as inhibitors of Plasmodium falciparum (DD2) proliferation (Rep 2) (AID 743346); conditions: P. falciparum Dd2 in erythrocytes, SYBR Green DNA, 72 h; at 28.5 µM (top of the series)
# How it was run: as §1
Compound,"parasite growth remaining, % of DMSO control (lower = more inhibition) [1] [%]","parasite growth, % of control (lower = inhibition) [2] [%]"
CCOC(=O)Nc1ccc(NCc2ccc(F)cc2)cc1N,13.7,30.4
O=S(=O)(CC1CS1)c1ccc(Oc2ccccc2)cc1 (stereo not given),104,73.8
C[C@]12CC[C@H]3[C@@H](CCC4=CC(=O)CC[C@@]43C)[C@H]1CC[C@H]2OC(=O)CCC1CCCC1,15.6,18.3
CCOC(=O)c1cncn1[C@H](C)c1ccccc1,98,70.6
O=C(Nc1ccncc1)C(=O)c1cn(Cc2ccc(Cl)cc2)c2ccccc12,85.2,81.4
C#CC1(O)CCC2C3CCC4=CC(=O)CCC4(C)C3CCC21C (stereo not given),106,88
CN1[C@H]2CC(O)C[C@H]1[C@H]1O[C@H]12 (stereo not given in full),12.2,28.8
COc1cc2cc(c1Cl)N(C)C(=O)C[C@H](OC(=O)C(C)C)[C@]1(C)O[C@H]1[C@H](C)[C@@H]1C[C@@](O)(NC(=O)O1)[C@H](OC)C=CC=C(C)C2,16.8,21.9
CC(C)(C)c1cc(C=C(C#N)C#N)cc(Br)c1O,93.3,37.3
CO[C@H]1CCC(O[C@H]2C[C@H]([C@]3(C)CC[C@]4(C[C@H](O)[C@@H](C)[C@@H]([C@@H](C)C=C(C)C(=O)[C@H](C)C[C@H](C)C(=O)O)O4)O3)O[C@]3(O[C@@H]([C@H]4O[C@@](O)(CO)[C@H](C)C[C@H]4C)C[C@H]3C)[C@H]2C)O[C@H]1C (stereo not given in full),5.36,23.1
